Residue numbers refer to the chain shown, from its start.

What all share (assay): protein-binding microarray (PBM); PBM: ~300 nM protein, 6 mM HEPES pH 7.8, 80 mM KCl, 0.5 mM EDTA, 0.5 mM EGTA, 6% glycerol, 35 ng/ul poly-dIdC, 1% milk, 1 h, room temperature; Ap Aiptasia and Nv Nematostella (sea anemones) / Co Capsaspora / Aq Amphimedon (sponge) / Dm Drosophila / Hu human; RHD is the Rel homology domain; high values mean tight binding
Holding throughout (conditions): dsDNA, one strand shown

One experiment concerns the target T1, GST-Ap-NF-kB RHD (Exaiptasia pallida (Aiptasia), UniProt A0A913YAJ5 2-422).
T1 sequence: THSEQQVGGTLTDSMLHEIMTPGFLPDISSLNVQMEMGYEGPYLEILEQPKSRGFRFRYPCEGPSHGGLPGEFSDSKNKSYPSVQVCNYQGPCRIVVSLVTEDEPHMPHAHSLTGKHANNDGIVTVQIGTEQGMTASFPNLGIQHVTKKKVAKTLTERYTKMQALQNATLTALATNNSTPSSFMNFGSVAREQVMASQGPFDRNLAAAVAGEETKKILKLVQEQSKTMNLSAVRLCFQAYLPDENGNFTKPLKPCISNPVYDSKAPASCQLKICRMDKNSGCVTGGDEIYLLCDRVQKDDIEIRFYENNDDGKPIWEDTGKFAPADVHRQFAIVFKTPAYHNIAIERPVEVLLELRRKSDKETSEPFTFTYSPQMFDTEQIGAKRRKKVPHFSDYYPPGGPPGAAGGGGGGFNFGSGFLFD

Experiment [1] concerns the target T2, GST-Nv-NF-kB (Cys allele) (Nematostella vectensis, UniProt E5G601 2-411).
T2 sequence: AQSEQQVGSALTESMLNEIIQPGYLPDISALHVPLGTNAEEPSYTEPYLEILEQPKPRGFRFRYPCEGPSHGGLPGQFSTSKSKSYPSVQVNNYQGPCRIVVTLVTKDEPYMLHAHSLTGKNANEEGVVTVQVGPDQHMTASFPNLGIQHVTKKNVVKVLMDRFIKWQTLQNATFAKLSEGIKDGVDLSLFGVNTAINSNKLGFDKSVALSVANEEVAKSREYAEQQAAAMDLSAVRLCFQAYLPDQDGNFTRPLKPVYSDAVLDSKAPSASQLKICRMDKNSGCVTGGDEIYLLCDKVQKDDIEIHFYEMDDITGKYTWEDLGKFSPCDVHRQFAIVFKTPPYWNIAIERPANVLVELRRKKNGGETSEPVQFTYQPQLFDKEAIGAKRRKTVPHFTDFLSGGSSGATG

The target in experiment [2] is T3, GST-Nv-NF-kB (Ser allele) (Nematostella vectensis, UniProt A7UNT2 2-411).
T3 sequence: T2 sequence with Q21R, C66S, S207N, E215Q, V217A, E225K, A268E, D399E

The target in another experiment is T4, GST-Co-NF-kB (Capsaspora owczarzaki, UniProt F1ARL5 200-546).
T4 sequence: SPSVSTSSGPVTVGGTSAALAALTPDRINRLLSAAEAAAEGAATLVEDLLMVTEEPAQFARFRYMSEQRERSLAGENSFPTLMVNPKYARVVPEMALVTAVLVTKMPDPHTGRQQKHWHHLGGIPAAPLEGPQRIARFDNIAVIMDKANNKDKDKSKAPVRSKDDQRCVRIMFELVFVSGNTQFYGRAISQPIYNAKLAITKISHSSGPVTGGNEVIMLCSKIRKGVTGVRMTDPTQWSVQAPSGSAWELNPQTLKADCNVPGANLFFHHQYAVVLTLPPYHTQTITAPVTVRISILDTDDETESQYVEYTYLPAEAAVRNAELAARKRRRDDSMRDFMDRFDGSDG

The target in another experiment is T5, GST-Dm-Relish (Drosophila melanogaster, UniProt Q94527 99-473).
T5 sequence: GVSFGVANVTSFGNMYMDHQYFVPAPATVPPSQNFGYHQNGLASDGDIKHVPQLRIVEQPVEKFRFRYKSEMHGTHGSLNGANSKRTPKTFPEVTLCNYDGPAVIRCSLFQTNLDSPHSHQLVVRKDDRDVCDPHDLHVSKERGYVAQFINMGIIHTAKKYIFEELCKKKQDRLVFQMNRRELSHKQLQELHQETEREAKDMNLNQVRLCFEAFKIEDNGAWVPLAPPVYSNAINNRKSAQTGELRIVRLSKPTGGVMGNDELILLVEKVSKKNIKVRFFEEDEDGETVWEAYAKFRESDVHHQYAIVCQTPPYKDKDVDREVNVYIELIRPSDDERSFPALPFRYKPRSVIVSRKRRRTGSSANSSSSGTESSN

In another experiment the target is T6, GST-Aq-NF-kB (Amphimedon queenslandica, UniProt A9Y5G7 2-389).
T6 sequence: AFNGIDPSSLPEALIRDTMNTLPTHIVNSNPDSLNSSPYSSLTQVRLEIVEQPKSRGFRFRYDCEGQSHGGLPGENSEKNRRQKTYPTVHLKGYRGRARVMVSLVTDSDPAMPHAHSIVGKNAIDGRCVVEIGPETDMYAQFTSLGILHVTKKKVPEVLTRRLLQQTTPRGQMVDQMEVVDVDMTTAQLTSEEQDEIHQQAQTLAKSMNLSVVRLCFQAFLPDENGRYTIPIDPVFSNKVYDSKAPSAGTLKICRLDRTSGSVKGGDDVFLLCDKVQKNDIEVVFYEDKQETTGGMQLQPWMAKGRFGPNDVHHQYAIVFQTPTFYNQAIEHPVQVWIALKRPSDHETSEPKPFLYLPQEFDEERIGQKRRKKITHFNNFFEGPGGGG

Another experiment deals with GST-Hu-p50 (Homo sapiens, UniProt P19838 7-356).
Chain of GST-Hu-p50 (P19838 7-356): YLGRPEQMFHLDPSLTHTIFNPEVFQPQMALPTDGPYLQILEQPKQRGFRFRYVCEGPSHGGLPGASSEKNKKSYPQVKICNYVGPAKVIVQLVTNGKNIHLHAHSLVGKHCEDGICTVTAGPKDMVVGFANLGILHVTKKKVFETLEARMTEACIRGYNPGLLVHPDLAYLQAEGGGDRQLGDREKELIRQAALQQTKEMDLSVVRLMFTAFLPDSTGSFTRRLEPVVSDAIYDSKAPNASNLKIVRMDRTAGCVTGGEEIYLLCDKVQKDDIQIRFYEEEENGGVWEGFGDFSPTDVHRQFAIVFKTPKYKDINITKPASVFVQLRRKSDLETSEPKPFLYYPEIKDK

Regarding “CCGATTAACATCAGGGATATACCTGATGTTAATCGGGTCTTGATTCGCTTGACGCTGCTG”, the binding signal with GST-Ap-NF-kB RHD was found to be 3.17 z-score; in experiment [1], 3.3 z-score; in experiment [2], 1.91 z-score; in the experiment with GST-Co-NF-kB, 1.14 z-score; with GST-Dm-Relish, 6.4 z-score; with GST-Aq-NF-kB it was 5.31 z-score. In the experiment with GST-Hu-p50, this sequence came in with a binding signal of 1.99 z-score.
As for “CCGATTAACATCAAAACCTCCCCTGATGTTAATCGGGTCTTGATTCGCTTGACGCTGCTG”, the binding signal was 5.96 z-score with GST-Ap-NF-kB RHD; 5.34 z-score in experiment [1]; 7 z-score in experiment [2]; 6.47 z-score in the experiment with GST-Co-NF-kB; 3.36 z-score in the experiment with GST-Dm-Relish; 4.96 z-score in the experiment with GST-Aq-NF-kB. The binding signal in the experiment with GST-Hu-p50 worked out at 4.55 z-score.
Turning to “CCGATTAACATCAGGGGGGTAGATGATGTTAATCGGGTCTTGATTCGCTTGACGCTGCTG”, the binding signal is 4.07 z-score with GST-Ap-NF-kB RHD; 3.34 z-score in experiment [1]; 3.24 z-score in experiment [2]; 5.47 z-score with GST-Co-NF-kB; 3.11 z-score in the experiment with GST-Dm-Relish; 3.59 z-score with GST-Aq-NF-kB. This sequence yielded a binding signal with GST-Hu-p50 of 3.2 z-score.
In the case of “CCGATTAACATCAACAAATTCCCTGATGTTAATCGGGTCTTGATTCGCTTGACGCTGCTG”, the binding signal is 3.83 z-score with GST-Ap-NF-kB RHD; 5.69 z-score in experiment [1]; 6.87 z-score in experiment [2]; 4.16 z-score with GST-Co-NF-kB; 5.03 z-score with GST-Dm-Relish; 4.44 z-score with GST-Aq-NF-kB. The same sequence gave a binding signal in the experiment with GST-Hu-p50 of 4.56 z-score.
“CCGATTAACATCAGGGGAGACCCTGATGTTAATCGGGTCTTGATTCGCTTGACGCTGCTG”: the binding signal worked out at 6.47 z-score with GST-Ap-NF-kB RHD; 4.51 z-score in experiment [1]; 4.3 z-score in experiment [2]; 3.35 z-score in the experiment with GST-Co-NF-kB; 6.91 z-score with GST-Dm-Relish; 6.37 z-score with GST-Aq-NF-kB. This sequence also registered a binding signal with GST-Hu-p50 of 3.38 z-score.
Consider “CCGATTAACATCAGGGAATGTTATGATGTTAATCGGGTCTTGATTCGCTTGACGCTGCTG”, for which the binding signal in the experiment with GST-Ap-NF-kB RHD came out at 2.55 z-score; in experiment [1], 4.38 z-score; in experiment [2] it was 3.78 z-score; with GST-Co-NF-kB it was 2.75 z-score; with GST-Dm-Relish it was 1.85 z-score; with GST-Aq-NF-kB, 5.04 z-score. In the experiment with GST-Hu-p50, this sequence displayed a binding signal of 3.32 z-score.
“CCGATTAACATCAGGGGAAGAACTGATGTTAATCGGGTCTTGATTCGCTTGACGCTGCTG”: the binding signal in the experiment with GST-Ap-NF-kB RHD stood at 4.9 z-score; in experiment [1], 5.96 z-score; in experiment [2] it was 6.48 z-score; with GST-Co-NF-kB it was 6.9 z-score; with GST-Dm-Relish, 9.56 z-score; with GST-Aq-NF-kB, 5.61 z-score. In the experiment with GST-Hu-p50, the binding signal was 4.93 z-score.
Consider “CCGATTAACATCAGGGGGACACCTGATGTTAATCGGGTCTTGATTCGCTTGACGCTGCTG”, for which the binding signal with GST-Ap-NF-kB RHD turned out to be 5.64 z-score; in experiment [1], 4.46 z-score; in experiment [2], 4.25 z-score; with GST-Co-NF-kB, 5.26 z-score; with GST-Dm-Relish, 4.25 z-score; with GST-Aq-NF-kB, 5.46 z-score. Further, the binding signal with GST-Hu-p50 worked out at 4.49 z-score.
As for “CCGATTAACATCAAAACCCCCCTTGATGTTAATCGGGTCTTGATTCGCTTGACGCTGCTG”, the binding signal in the experiment with GST-Ap-NF-kB RHD came to 8.76 z-score; in experiment [1], 7.32 z-score; in experiment [2], 7.84 z-score; in the experiment with GST-Co-NF-kB, 3.85 z-score; with GST-Dm-Relish it was 10.5 z-score; in the experiment with GST-Aq-NF-kB, 8.03 z-score. The sequence also registered a binding signal with GST-Hu-p50 of 7 z-score.
“CCGATTAACATCAAAAAGTCCCGTGATGTTAATCGGGTCTTGATTCGCTTGACGCTGCTG”: the binding signal with GST-Ap-NF-kB RHD was 7.34 z-score; in experiment [1], 9.76 z-score; in experiment [2], 8.57 z-score; with GST-Co-NF-kB it was 2.47 z-score; in the experiment with GST-Dm-Relish, 9 z-score; with GST-Aq-NF-kB, 8.05 z-score. In addition, the binding signal in the experiment with GST-Hu-p50 is 6.44 z-score.
Turning to “CCGATTAACATCACAATTCCCCCTGATGTTAATCGGGTCTTGATTCGCTTGACGCTGCTG”, the binding signal was 7.95 z-score with GST-Ap-NF-kB RHD; 8.27 z-score in experiment [1]; 9.39 z-score in experiment [2]; 8.14 z-score in the experiment with GST-Co-NF-kB; 5.44 z-score with GST-Dm-Relish; 6.33 z-score with GST-Aq-NF-kB. In addition, the binding signal with GST-Hu-p50 was 7 z-score.
On to “CCGATTAACATCACGGTTTCCCCTGATGTTAATCGGGTCTTGATTCGCTTGACGCTGCTG”, for which the binding signal was found to be 7.03 z-score with GST-Ap-NF-kB RHD; 7.64 z-score in experiment [1]; 9.99 z-score in experiment [2]; 7.67 z-score with GST-Co-NF-kB; 5.09 z-score with GST-Dm-Relish; 5.42 z-score with GST-Aq-NF-kB. The same sequence showed a binding signal with GST-Hu-p50 of 5.88 z-score.
